Source: PubChem BioAssay
Shh pathway inh – Sonic Hedgehog pathway inhibition | inhibition, % (concentration not given with the values) | AID 2313 | hit rate 2.1% among 22,000 | Shh-LIGHT2 Gli-luciferase reporter, 30 h;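 active means mean inhibition across valid replicates above about 65%, limit read from the data; inconclusive means mean under the limit, yet half or more replicates past it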;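 further: pathway switched on by Shh-conditioned medium diluted 1 in 25 in low serum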
MITF inhib – inhibitors of MITF. hit rate 0.28% among 37,000. AID 2240. TRPM1 promoter luciferase, luminescence, 24 h. inhibition, % (test concentration not listed); in the data active means inhibition above about 85%; inconclusive means no clear call, values can overlap the other calls; inactive means below about 68%;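 further: human melanocyte line stably carrying TRPM1 promoter luciferase reporter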
NOMO-1 viab – STK33 inhibitor candidate reducing NOMO-1 cell viability | hit rate 7.5% among 37,000 | AID 2330 | NOMO-1 AML viability, CellTiter-Glo luminescence, 72 h | inhibition, % (concentration not given with the values); in the data active means inhibition above about 80%; inconclusive means no clear call, values can overlap the other calls
Starred values were filed as active, the others as inactive; ? = inconclusive; . = no result given. Compounds with a hit are over-represented: about 7.9% of the library has one in this group of screens.

SMILES	Shh pathway inh	MITF inhib	NOMO-1 viab
COC(=O)C[C@H]1C(C)(C)C(=O)[C@@H]2C[C@@]3(O)C4=CC(=O)O[C@@H](c5ccoc5)[C@]4(C)CCC3[C@@]1(C)C2=O (stereo not given in full)	86*	-51	104*
CC(=O)c1cccc(N(CC(=O)Nc2ccc(C(F)(F)F)cc2)S(C)(=O)=O)c1	.	0	27
COc1cccc(-c2nnc(SCC(=O)Nc3cccc(Cl)c3)n2C)c1	.	7	17
COc1ccc(CN(C)C[C@@H]2OCCCC[C@@H](C)Oc3ccc(NS(=O)(=O)c4cccs4)cc3C(=O)N([C@H](C)CO)C[C@@H]2C)cc1	.	0	33
COc1ccc(S(=O)(=O)N(C)C[C@H]2Oc3ccc(NC(=O)CCC(F)(F)F)cc3C(=O)N([C@@H](C)CO)C[C@H]2C)cc1	.	-20	-27
COc1cccc2sc(=NC(=O)CC34CC5CC(CC(C5)C3)C4)n(C)c12	.	-14	-2
Cc1cc(N(CC(=O)Nc2cccc(C)c2C)S(C)(=O)=O)ccc1Br	.	-8	-3
C[C@@H]1CCCCO[C@@H](CN(C)Cc2ccc(Cl)c(Cl)c2)[C@@H](C)CN([C@H](C)CO)C(=O)c2cc(NC(=O)Nc3ccc(F)cc3)ccc2O1	5	17	134*
CC1(C)CC[C@]2(C(=O)O[C@@H]3O[C@H](CO)[C@@H](O)[C@H](O)[C@H]3O)CC[C@]3(C)C(=CCC4[C@@]5(C)C[C@@H](O)[C@H](O)[C@@](C)(COC(=O)c6cc(O)c(O)c(O)c6)C5[C@H](O)C[C@]43C)[C@@H]2C1 (stereo not given in full)	5	2	109*
O=C(CCCn1cc([N+](=O)[O-])cn1)Nc1cc(F)ccc1F	.	-3	-8
Cc1ccc(S(=O)(=O)N(C)C[C@@H]2Oc3ccc(NC(=O)C4CC4)cc3CC(=O)N([C@@H](C)CO)C[C@@H]2C)cc1	.	13	84*
C[C@H]1CN([C@@H](C)CO)C(=O)c2cccc(NC(=O)c3cnccn3)c2O[C@@H]1CN(C)C(=O)Nc1ccccc1	-63	-15	0
COc1cccc(CNc2nc3nc(C)c(Cc4ccccc4)c(=O)n3[nH]2)c1	.	-6	11
COC(=O)C1=C(C)NC(C)=C(C(=O)OC)C1c1ccc(C(C)C)cc1	40	-24	110*
CC(Oc1ccccc1)C(=O)NCCN1CCOCC1 (stereo not given)	.	-2	-9
COc1cc(CC2COC(c3ccc(O)c(OC)c3)C2COC2OC(CO)C(O)C(O)C2O)ccc1O (stereo not given)	24	.	.
C[C@@H]1CN([C@@H](C)CO)C(=O)c2cc(NC(=O)Nc3ccc(F)cc3)ccc2O[C@@H]1CN(C)Cc1ccc(-c2ccccc2)cc1	18	12	115*
Cc1ccc(S(=O)(=O)Nc2ccc3c(c2)CC(=O)N([C@H](C)CO)C[C@@H](C)[C@H](CN(C)CC2CCCCC2)O3)cc1	19	5	84*
C/C=C(/C)C(=O)O[C@@H]1c2cc(OC)c(OC)cc2-c2c(ccc(OC)c2OC)C[C@H]2C(=O)OC[C@H]12	3	4	117*
C[C@@H]1CN([C@@H](C)CO)C(=O)Cc2cc(N(C)C)ccc2O[C@@H]1CN(C)Cc1ccc(C(=O)Nc2ccccc2N)cc1	.	55	140*
COC(=O)CCSc1nc(SC)nc2sc3c(c12)CC(C)(C)OC3	.	-120	18
C[C@@H]1CN([C@@H](C)CO)C(=O)c2cc(NS(=O)(=O)c3ccc(Cl)cc3)ccc2O[C@@H]1CN(C)Cc1ccc(-c2ccccc2)cc1	-6	37	123*
C=CCOC(Cn1ccnc1)c1ccc(Cl)cc1Cl (stereo not given)	36	21	16
COc1ccc(NC(=O)c2cc(-c3ccccn3)nc3c(C)cc(C)cc23)c([N+](=O)[O-])c1	.	87*	68
Cc1nn(C)c(C)c1CN(C)C(=O)c1cc2nc(-c3ccc(Cl)cc3)cc(C(F)(F)F)n2n1	.	45	36
SMILES	Shh pathway inh	MITF inhib	NOMO-1 viab
CC(=O)Nc1ccc(NC(=O)c2cccc(C(=O)OC(C)C)n2)cc1	.	-16	107*
COc1c(Cl)cc(C(=O)Nc2sc3c(c2C(=O)NCc2ccco2)CCC3)cc1Cl	.	-49	13
C[C@@H]1CN([C@H](C)CO)C(=O)Cc2cc(NC(=O)c3ccncc3)ccc2O[C@H]1CN(C)C	-7	3	2
COc1cc2c(cc1NC(=O)CSc1nnnn1C)oc1ccccc12	.	-67	51
Cc1ccc(S(=O)(=O)N(C)CC(=O)Nc2cc(Cl)ccc2Oc2ccccc2)cc1	.	-13	45
CSc1cccc(NC(=O)CSc2nnnn2-c2ccccc2)c1	.	6	23
CC(C)(C)c1ccc(OCC(=O)NCc2cccnc2)c(Br)c1	.	5	23
O=C(Cn1cnc2ccccc2c1=O)Nc1cccc(C(=O)c2ccccc2)c1	.	13	10
O=c1[nH]c2ccccc2c(=O)n1CCNCc1ccccc1	1	-16	-6
C[C@H]1CN([C@@H](C)CO)C(=O)c2cccc(NS(C)(=O)=O)c2O[C@@H]1CN(C)Cc1ccc(C(=O)Nc2ccccc2N)cc1	.	3	12
